From PubChem BioAssay (NCATS) come the findings set out here.

Each structure is given as a SMILES string. Several values for one entry are separate records, joined by “and”; a condition that tells them apart may be missing. Equal entries are not always repeated. Values without a mark were called inactive. Records with an inconclusive call do not appear. Activity calls are given as the source filed them. Unless noted, calls come from the whole dose curve; as a rule, active = well fitted curve in the direction sought with a large enough effect; inconclusive = small, poorly fitted or top-dose-only effect, or another doubt; inactive = no such curve, though single readings can be large; an effect the other way counts as inactive or inconclusive. Bounds are passed on as bounds.

Assay [1] can be described thus: Cellular Toxicity (caspase-3) Mesangial (AID 660).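 Note: combined caspase 3 and 7 activity read by Caspase-Glo luminescence; cells exposed to compound for 16 h before the caspase read.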 In outline:
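Luminescent Caspase-Glo 3/7 readout (aminoluciferin substrate cleavage, 20 min RT) after 16 h compound exposure at 37 °C of normal human mesangial cells. Signal increase normalized between DMSO basal and 100 uM tamoxifen; Hill-equation AC50.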

The nature of assay [2]: MultiTox-Fluor Cytotoxicity Assay - LYMP1-001 - Live Cells (AID 947).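 Note: 0% = DMSO only and full inhibition = tetraoctylammonium bromide control.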
Assay [3] in a line: Cell Viability - LYMP2-013 (AID 970).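 Note: 0% = DMSO only and full inhibition = tetraoctylammonium bromide control; nearly all actives have a fitted effect of over 55% in size.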 In short, it runs like this: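 CellTiter-Glo luminescence (cellular ATP) read after 30 min at RT. Cells: human lymphoblastoid line, 2500/well, 24 hr compound exposure at 37 C. Tetraoctylammonium bromide positive control; AC50 via standard Hill fit of qHTS titrations.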
The nature of assay [4]: Cell Viability - LYMP2-007 (AID 979).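 Note: cells exposed to compound for 24 h before reading; 0% = DMSO only and the negative end = 92 µM tetraoctylammonium bromide; nearly all actives have a fitted effect of over 60% in size.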 In outline:
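qHTS cytotoxicity: 2500 cells/well, 5 hr 37 C settle, compound 24 hr 37 C, CellTiter-Glo 30 min RT, luminescence. Decrease in ATP = toxicity. AC50 by standard Hill equation; tetraoctylammonium bromide positive control.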

Assay [5] is described as follows: Cell Viability - LYMP2-010 (AID 981).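 Note: cells exposed to compound for 24 hours at 37 °C; % is set by controls: 0 for no effect and ±100 for the full control effect; nearly all actives have a fitted effect of over 55% in size.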 In outline:
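qHTS cytotoxicity, 1536-well: 2500 cells/well, 5 hr settle, 24 hr compound at 37 C, CellTiter-Glo 30 min RT, luminescence read. Decrease in ATP = toxicity; AC50 via standard Hill equation. Positive control tetraoctylammonium bromide.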

A short description of assay [6]: Cell Viability - LYMP1-002 - Assay at 24 hr (AID 993). Note: % is set by controls: 0 for no effect and ±100 for the full control effect. In short, it runs like this: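 CellTiter-Glo luminescence (intracellular ATP) after 24 h compound exposure, 37 C, in LYMP1-002 human lymphoblastoid cells; decreased ATP taken as cytotoxicity. AC50 from standard Hill fit of concentration-response curves.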
The target in assay [7] is Estrogen receptor (Homo sapiens) (UniProt P03372). The experiment in a line: qHTS assay for small molecule agonists of estrogen receptor alpha signaling (AID 588514; calls by dose curve;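 note: 0% = vehicle only and 100% = reference agonist; nearly all actives have a fitted effect of over 70% in size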). In short, it runs like this: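 Read-out: CCF4 fluorescence from a beta-lactamase reporter in ER-alpha-UAS-bla HEK 293 cells after 18 hrs of compound exposure at 37 C. Normalized to 20 nM 17-beta-estradiol (100%) and DMSO (0%).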
Chain of Estrogen receptor (Homo sapiens) (P03372 whole entry, looked up): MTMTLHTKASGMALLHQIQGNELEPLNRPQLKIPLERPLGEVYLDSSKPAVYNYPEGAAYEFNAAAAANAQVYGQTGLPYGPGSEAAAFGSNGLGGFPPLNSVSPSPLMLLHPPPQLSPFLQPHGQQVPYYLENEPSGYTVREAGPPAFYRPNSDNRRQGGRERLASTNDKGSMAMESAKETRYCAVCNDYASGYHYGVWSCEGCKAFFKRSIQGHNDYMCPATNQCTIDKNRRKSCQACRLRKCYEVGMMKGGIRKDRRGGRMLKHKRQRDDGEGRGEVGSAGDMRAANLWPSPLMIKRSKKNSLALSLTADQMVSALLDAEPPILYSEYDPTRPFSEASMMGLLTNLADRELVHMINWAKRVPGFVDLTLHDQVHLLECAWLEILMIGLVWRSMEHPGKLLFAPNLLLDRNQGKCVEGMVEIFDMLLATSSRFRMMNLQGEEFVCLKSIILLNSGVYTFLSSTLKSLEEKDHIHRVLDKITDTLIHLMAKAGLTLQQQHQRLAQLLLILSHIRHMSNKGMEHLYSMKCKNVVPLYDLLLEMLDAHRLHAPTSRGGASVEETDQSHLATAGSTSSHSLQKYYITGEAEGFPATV

Assay [8] deals with Peroxisome proliferator-activated receptor gamma (Homo sapiens) (UniProt P37231). The experiment in a line: qHTS assay for small molecule antagonists of peroxisome proliferator-activated receptor gamma signaling (AID 588537; active = well fitted inhibition curve with a large enough effect in the signal ratio, with a control signal flat, not every such curve was filed as active; the % refers to the signal ratio;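 note: reporter cells co-stimulated with 50 nM rosiglitazone agonist during compound treatment; % of control where 0% means no effect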). In outline: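 Read-out: CCF4 fluorescence (ex 405, em 460/530 nm) after 2 h at RT. Cells were HEK293 carrying a UAS-bla reporter and treated 16 h at 37 C with compound plus rosiglitazone (50 nM final). Normalized to rosiglitazone and DMSO.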
Chain of Peroxisome proliferator-activated receptor gamma (Homo sapiens) (P37231 whole entry, looked up): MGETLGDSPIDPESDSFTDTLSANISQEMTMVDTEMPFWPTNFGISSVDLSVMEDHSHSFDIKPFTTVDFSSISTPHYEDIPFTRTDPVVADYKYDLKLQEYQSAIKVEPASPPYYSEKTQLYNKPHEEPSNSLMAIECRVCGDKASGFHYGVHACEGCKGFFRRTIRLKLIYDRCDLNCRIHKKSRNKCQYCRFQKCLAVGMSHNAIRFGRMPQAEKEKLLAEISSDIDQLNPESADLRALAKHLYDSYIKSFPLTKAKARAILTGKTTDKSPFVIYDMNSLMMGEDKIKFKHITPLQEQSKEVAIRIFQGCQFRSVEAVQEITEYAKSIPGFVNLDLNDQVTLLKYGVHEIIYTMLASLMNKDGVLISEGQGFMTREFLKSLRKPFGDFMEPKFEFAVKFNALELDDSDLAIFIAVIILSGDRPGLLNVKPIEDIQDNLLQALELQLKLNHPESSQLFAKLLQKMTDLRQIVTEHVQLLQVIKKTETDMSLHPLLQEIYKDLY
A general note: In qHTS, concentration-response curves come from the screen itself.

A short description of assay [9]: qHTS assay for small molecule disruptors of the mitochondrial membrane potential - 1 hr assay (AID 651754; calls by dose curve; note: % is set by controls: 0 for no effect and ±100 for the full control effect; nearly all actives have a fitted effect of over 35% in size). In outline:
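Read-out: dye fluorescence at 490 nm ex/535 nm em (monomers) and 540 nm ex/590 nm em (aggregates) in HepG2 cells. Compound exposure 1 hr at 37C, followed by 30 min dye loading.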

The target of assay [10] is Nuclear receptor ROR-gamma (Homo sapiens) (UniProt P51449). The experiment in a line: qHTS assay for small molecule antagonists of the retinoid-related orphan receptor gamma (ROR-gamma) signaling pathway (AID 651802).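 Note: CHO cells with doxycycline-induced ROR-gamma expression; luciferase reporter luminescence driven by ROR response element; % is set by controls: 0 for no effect and ±100 for the full control effect; nearly all actives have a fitted effect of over 60% in size.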 In short, it runs like this: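 Luciferase read-out: ONE-Glo luminescence after 30 min at room temperature, following 16hr doxycycline induction at 37C, 5% CO2 of CHO cells with TET-inducible ROR and RORE-LUC reporter; decreased luminescence = reduced reporter activity.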
Chain of Nuclear receptor ROR-gamma (Homo sapiens) (P51449 whole entry, looked up): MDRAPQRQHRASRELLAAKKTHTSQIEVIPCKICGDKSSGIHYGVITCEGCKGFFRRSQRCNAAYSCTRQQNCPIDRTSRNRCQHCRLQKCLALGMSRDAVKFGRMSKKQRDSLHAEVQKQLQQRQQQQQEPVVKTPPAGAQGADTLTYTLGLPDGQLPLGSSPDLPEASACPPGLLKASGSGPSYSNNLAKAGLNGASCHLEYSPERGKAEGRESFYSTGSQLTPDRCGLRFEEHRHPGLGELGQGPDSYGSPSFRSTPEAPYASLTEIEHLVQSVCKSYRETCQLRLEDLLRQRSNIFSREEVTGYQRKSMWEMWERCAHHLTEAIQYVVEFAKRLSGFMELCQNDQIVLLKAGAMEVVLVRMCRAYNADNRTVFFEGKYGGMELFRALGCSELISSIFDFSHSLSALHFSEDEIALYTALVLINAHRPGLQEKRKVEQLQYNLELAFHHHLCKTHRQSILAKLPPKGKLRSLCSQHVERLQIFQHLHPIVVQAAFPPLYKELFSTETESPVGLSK

Assay [11] can be described thus: Cell Viability - SK-N-SH (AID 435; calls by dose curve;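 note: potency is the fitted concentration of half-maximal effect; compound exposure lasted 40 h at 37 °C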). The following applies: SK-N-SH neuroblastoma cell viability qHTS. In outline: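 SK-N-SH human neuroblastoma cells (1500/well) were exposed to compounds in complete medium for 40 h at 37 °C, and intracellular ATP was then measured by CellTiter-Glo luminescence. AC50 was taken from Hill fits, normalized to DMSO and 100 uM tamoxifen.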

Assay [12] in a line: Cell Viability - Mesenchymal (AID 546).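 Note: cells exposed to compound for 40 hours before reading; 0% = DMSO only and -100% = 100 µM tamoxifen.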 In short, it runs like this: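 Human renal mesenchymal cells (glomerulus-derived), 1000 cells/well, 5 hr 37 °C pre-incubation; compound 40 hr, 37 °C; CellTiter-Glo, 20 min RT; luminescence; AC50 via Hill equation.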
Assay [13] in a line: Cellular Toxicity (caspase-3) N2a (AID 665).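 Note: compound exposure lasted 16 h at 37 °C before readout.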 The note with it: N2a cells, luminescence, normalized: DMSO 0%, 10 µM staurosporine 100%; at 92.2 µM (top of the series). In short, it runs like this:
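Luminescent Caspase-Glo 3/7 readout in N2a mouse neuroblastoma cells after 16 h compound exposure at 37 °C. Signal scaled to DMSO (basal) and 10 uM staurosporine (100%). Concentration-response fitted with Hill equation for AC50.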

Assay [14] is described as follows: Cell Viability - LYMP2-018 (AID 985).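 Note: plate controls were DMSO only for no effect and tetraoctylammonium bromide at 92 µM for full effect; nearly all actives have a fitted effect of over 50% in size.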 In short, it runs like this:
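2500 cells/well; 5 hr 37 C; cmpd 24 hr 37 C, complete medium; CellTiter-Glo 30 min RT; luminescence. Tetraoctylammonium bromide positive control. AC50 via Hill fit.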

The target of assay [15] is Peroxisome proliferator-activated receptor gamma (Homo sapiens) (UniProt P37231). The experiment in a line: qHTS assay for small molecule agonists of peroxisome proliferator-activated receptor gamma signaling (AID 588536; active = well fitted curve in the direction sought with a large enough effect in the signal ratio, with a control signal flat, not every such curve was filed as active; the % refers to the signal ratio;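 note: 0% = DMSO basal wells and 100% = rosiglitazone at 2 µM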). In outline:
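Cells were plated and held 6–6.5 h at 37 C, then compounds were added as a titration series. After a further 16 h, CCF4 dye was loaded for 2 h at room temperature and emission at 460/530 nm recorded.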

The target in assay [16] is Retinoic acid receptor RXR-alpha (Homo sapiens) (UniProt P19793). The experiment in a line: qHTS assay for small molecule agonists of retinoid X receptor alpha signaling (AID 588544; calls by dose curve;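 note: 0% = DMSO basal wells and 100% = reference agonist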).
Chain of Retinoic acid receptor RXR-alpha (Homo sapiens) (P19793 whole entry, looked up): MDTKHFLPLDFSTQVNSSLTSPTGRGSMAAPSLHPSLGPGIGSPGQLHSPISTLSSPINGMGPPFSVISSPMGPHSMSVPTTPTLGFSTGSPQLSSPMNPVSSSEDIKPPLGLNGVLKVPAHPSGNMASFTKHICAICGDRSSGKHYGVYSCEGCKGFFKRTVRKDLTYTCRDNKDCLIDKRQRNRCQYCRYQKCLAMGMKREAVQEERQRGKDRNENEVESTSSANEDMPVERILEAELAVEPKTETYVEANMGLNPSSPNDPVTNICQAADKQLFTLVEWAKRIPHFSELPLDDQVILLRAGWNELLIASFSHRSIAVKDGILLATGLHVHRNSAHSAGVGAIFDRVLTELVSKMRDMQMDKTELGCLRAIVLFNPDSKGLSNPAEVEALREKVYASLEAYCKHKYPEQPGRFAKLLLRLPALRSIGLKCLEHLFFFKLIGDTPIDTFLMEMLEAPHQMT
Assay [17] in a line: qHTS assay for small molecule agonists of the antioxidant response element (ARE) signaling pathway (AID 651741; active = well fitted activation curve with a large enough effect in the signal ratio; the % refers to the signal ratio; note: potency is the fitted concentration of half-maximal effect; for activation: % of control where 0% means no effect). In short, it runs like this: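 HepG2 ARE-bla reporter cells, 2,000/well; 5 h settle at 37 C/5% CO2; compound pin transfer (23 nL, DMSO); 16 h at 37 C; LiveBLAzer B/G FRET substrate, 2 h RT; fluorescence intensity read.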
Assay [18] can be described thus: qHTS assay for small molecule activators of the p53 signaling pathway (AID 651743; active = well fitted activation curve with a large enough effect in the signal ratio, not every such curve was filed as active; the % refers to the signal ratio; note: % of control where 0% means no effect). The note with it: HCT-116 p53RE-bla, beta-lactamase FRET ratio, 16 h; activation: hits give high values. In outline:
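Reporter: beta-lactamase driven by p53 response elements, stably integrated in HCT-116 cells. Cells seeded at 4,000/well, 5 h preincubation, compound (DMSO) 16 h at 37 C; B/G FRET substrate 2 h RT; fluorescence intensity read.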

Assay [19] can be described thus: qHTS assay for environmental chemicals that activate the Aryl hydrocarbon Receptor (AhR) signaling pathway (AID 651777). Note: % of control where 0% means no effect; nearly all actives have a fitted effect of over 15% in size. The note with it: 1A2-DRE human hepatoma cells, luciferase, 24 h; activation: hits give high values. In outline:
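1A2-DRE human hepatoma reporter line; 1,200 cells/well; cmpd or DMSO 24 h, 37 C/5% CO2; One-Glo 30 min RT; luciferase lum.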

Assay [20] can be described thus: MultiTox-Fluor Cytotoxicity Assay - LYMP1-002 - Live Cells (AID 955).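 Note: cells exposed to compound for 16 hours; % is set by controls: 0 for no effect and ±100 for the full control effect.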 In short, it runs like this: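 LYMP1-002 lymphoblastoid cells; 2500 cells/well; 16 hr compound exposure, 37 C; MultiTox-Fluor reagent 60 min RT; live-cell fluorescence Ex/Em=405/510; qHTS concentration-response, Hill-equation AC50; tetraoctylammonium bromide positive control.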

In the case of `O=[N+]([O-])c1ccc(Cl)c(Cl)c1`, the call in assay [1] was inactive. For the same compound, the Potency result in assay [2], in assay [3], in [4], in assay [5], in assay [6] and in [7] was “inactive” in each case. Moreover, the Potency result in assay [8], in [9] and in assay [10] was “inactive” throughout.

For `Cc1ccc(O)c(C)c1`, the Potency in assay [11] was greater than 92 µM; in assay [17], 398 µM (active). Also, the result in assay [12], in [1] and in assay [15] was inactive. Also, the caspase-3 activation in assay [13] was 3.54%. Besides, the Potency entry in [3], in [4], in assay [14], in [8], in assay [16] and in [9] was “inactive” throughout. Further, the activation in assay [18] was -2.98% and 8.45% and 2.43%; in assay [19], -0.285% and -2.95% and -1.2%.

In the case of `CCOc1ccc(N)cc1`, in [11], the Potency was greater than 92 µM. Further, the compound was classed as inactive in assay [1] and in assay [20]. For the same compound, the Potency entry in [14], in assay [7], in [16], in assay [9] and in assay [10] was “inactive” throughout. Further, the activation in assay [19] was 1.6%.

As for `ClCBr`, the outcome in assay [12], in assay [1], in assay [20] and in assay [15] was inactive. Moreover, the Potency result in assay [2], in assay [3], in [14], in [6], in [7] and in assay [8] was “inactive” throughout. Further, the Potency entry in assay [10] is “inactive”. In addition, the activation in [19] was -0.711%.

With `Nc1ccc(Br)cc1`, the call in [12] was inactive. In addition, the Potency entry in assay [3], in assay [4], in assay [6], in assay [16], in assay [9] and in assay [10] was “inactive” each time. In addition, the activation in [19] is 0.717%.

In the case of `O=NN(CCO)CCO`, the Potency in [11] is greater than 92 µM. Also, the outcome in assay [1] and in assay [15] was inactive. In addition, the Potency result in assay [4], in [5], in assay [14], in [6], in assay [17] and in assay [9] was “inactive” in each case. Moreover, in [10], the Potency result is “inactive”. The activation in assay [18] was -2.59%.

Turning to `CC(C)(C)OO`, the Potency in assay [11] was greater than 92 µM. Moreover, the compound was classed as inactive in assay [12], in [1] and in assay [15]. Further, the caspase-3 activation in assay [13] is -2.06% and -1.93%. In addition, the Potency result in assay [2], in assay [4], in [5], in assay [8], in assay [16] and in assay [17] was “inactive” throughout. The Potency result in assay [9] and in assay [10] was “inactive” each time. Further, in [18], the activation is 0.296%.
